According to PubChem BioAssay AID2284376 (EPA ToxCast):
“And” between values parts separate entries of the source, which are not always exact repeats. Equal entries are not always repeated. The source made the active and inactive calls. Rule for the calls: active = hit-call score of the fitted dose curve at least 0.9, where 1 is the maximum; inactive = score below 0.9.

target: Peroxisome proliferator-activated receptor gamma (Homo sapiens) (UniProt P37231); assay: ERF_TW_NR_COA_hPPARG: Eurofins (ERF) Nuclear Receptor (NR) Functional Coactivator Assay for human Peroxisome Proliferator-activated Receptor gamma (PPARg) Agonism, conducted at Taiwan lab site
Method: ERF_TW_NR_COA_hPPARG is a biochemical, single-readout assay that uses extracted gene-proteins in a cell-free assay. Measurements were taken 16 hours after chemical dosing in a 96-well plate. See PPARgamma Human NHR Functional Agonist Coactivator Assay, Panlabs.ERF_TW_NR_COA_hPPARG is an assay component calculated from the ERF_TW_NR_COA_hPPARG assay. It is designed to measure FRET using a type of binding reporter as detected by fluorescence intensity of rosiglitazone with fluorimetry technology.Data from the assay component ERF_TW_NR_COA_hPPARG was analyzed at the assay endpoint, ERF_TW_NR_COA_hPPARG, in the positive analysis fitting direction relative to DMSO as the negative control and baseline of activity. Using a type of binding reporter, gain-of-signal activity can be used to understand changes in binding as they relate to gene PPARG. To generalize the intended target to other relatable targets, this assay endpoint is annotated to the nuclear receptor intended target family, where the subfamily is non-steroidal.
Human recombinant PPARgamma receptors expressed in insect cells are used. Test compound and/or vehicle is incubated with the 2 nM receptors and coactivator peptide for 180 minutes at room temperature. Determination of the amount of complex formed is read spectrofluorimetrically (excitation: 337 nm, emission: 520/490 nm). Test compound-induced increase fluorescence by 50 percent or more (>/=50%) relative to 1 uM GW1929 response indicates possible PPARgamma receptor agonist activity. Test compound-induced inhibition of 5 nM GW1929-induced fluorescence response by 50 percent or more (>/=50%) indicates receptor antagonist activity.

Chain of Peroxisome proliferator-activated receptor gamma (Homo sapiens) (P37231 whole entry, looked up): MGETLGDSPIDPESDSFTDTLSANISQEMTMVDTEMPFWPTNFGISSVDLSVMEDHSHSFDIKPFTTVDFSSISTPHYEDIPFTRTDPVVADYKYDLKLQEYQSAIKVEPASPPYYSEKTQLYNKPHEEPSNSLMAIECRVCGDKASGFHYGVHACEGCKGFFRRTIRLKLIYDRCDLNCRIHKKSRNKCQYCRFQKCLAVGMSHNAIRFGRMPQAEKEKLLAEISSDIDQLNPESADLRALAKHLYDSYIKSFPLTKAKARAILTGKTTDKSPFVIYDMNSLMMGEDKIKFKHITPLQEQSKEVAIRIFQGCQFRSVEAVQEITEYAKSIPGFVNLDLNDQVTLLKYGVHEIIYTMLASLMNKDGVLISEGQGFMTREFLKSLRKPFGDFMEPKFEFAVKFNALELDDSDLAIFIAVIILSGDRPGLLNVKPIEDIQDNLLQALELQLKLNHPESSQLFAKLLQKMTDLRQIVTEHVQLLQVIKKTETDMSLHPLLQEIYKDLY

For NC(=O)c1nc(-c2cccc(-c3cc(F)ccc3OCC(F)(F)C(F)(F)F)c2)n[nH]1, which outcome is on record?
The outcome was “inactive”.

Which outcome does the source give for O=C(O)CCC(F)(F)C(F)(F)C(F)(F)F here?
Its outcome is “inactive”.

O=C(CC(=O)C(F)(F)C(F)(F)C(F)(F)F)c1cccs1 was tested. Which AC50 did it give?
The AC50 was 44.4 µM (active) and 43.2 µM (active).
